The whole screen tested about 220,000 compounds, of which about 2,600 (1.2%) were called active. The sample as a whole holds a higher share of actives than the screen did. Unmarked numbers belong to inactive results.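 The calls were made as follows: active = activation above the mean of all tested compounds plus 3 SD, set per screening run (cut at about 8.8% in these data); inactive = the rest.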
Molecular target: Wee1-like protein kinase (Homo sapiens) (UniProt P30291)
Assay: Wee1 degradation inhibitors, primary screen, cell-based, HeLa, Wee1K328M-luciferase, luminescence (AID 1321);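 also: cells exposed to compound for 20 h before luminescence read; 0% = DMSO alone and 100% = MG132 at 30 µM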
Conditions: HeLa Luc-Wee1K328M stability, at 5 µM, active compounds read high, 100% = proteasome inhibitor MG132 effect

Structure (SMILES)	reporter increase
Cc1ccsc1/C=N/n1c(=S)[nH]nc(C)c1=O	11.5% (active)
O=C(CSc1nnc(-c2cccs2)n1Cc1ccccc1)N1CCc2ccccc2C1	9.02% (active)
Cc1cc(C(=O)NNC(=S)Nc2ccccc2C)cs1	10.1% (active)
CCCC1=Nc2cc(C(=O)NCc3ccco3)ccc2Sc2ccccc21	11.6% (active)
CSc1nnnn1-c1c(C)cc(C)cc1C	-0.91%
O=C(N/N=C/c1ccc(OCC2COCCO2)cc1)c1ccc(Br)cc1 (stereo not drawn)	10.9% (active)
O=C(COC(=O)c1ccc[nH]c1=O)Nc1ccc2c(c1)OC(F)(F)O2	7.03%
O=C(NNc1ccccn1)c1ccc(Cl)nc1	-1.7%
CCOc1ccc(CNC(=O)C2CCC(=O)N2C2CCCC2)cc1OC (stereo not drawn)	-2.75%
Nc1scc[n+]1Cc1cccc2cccnc12	4.15%
CCOC(=O)C/C(C)=N\Nc1ccc([N+](=O)[O-])cc1[N+](=O)[O-]	-1.73%
NNC(=O)c1ccc(COCC(F)(F)C(F)F)cc1	2.09%
NC1=NC(=O)C(Cc2cccc(Cl)c2Cl)S1 (stereo not drawn)	9.04% (active)
O=S(=O)(c1ccccc1)N1CN(Cc2ccc(F)cc2)c2nc3ccccc3nc21	2.39%
Cn1nc(C(C)(C)C)c(NC(=O)c2sccc2Cl)c1C(C)(C)C	1.43%
COc1ccccc1NC(=O)c1c(Br)cnn1C	3.35%
CN(C)CCCN(Cc1cc2cc3c(cc2[nH]c1=O)OCCO3)C(=O)NC1CCCCC1	-1.12%
Cc1cccc(NC(=O)CSc2nnc(CCCCCNC(=O)OC(C)(C)C)o2)c1C	-2.16%
OCCC1CN(Cc2ccc(Oc3ncccn3)cc2)CCN1CCc1ccccc1 (stereo not drawn)	-0.52%
Cn1nc(C(F)(F)F)cc1C(=O)O	-1.44%
COc1ccc(CCN2C(=O)CC(N3CCC(C(N)=O)CC3)C2=O)cc1OC (stereo not drawn)	-3%
CCC1CCc2c(sc(NC(C)=O)c2C#N)C1 (stereo not drawn)	1.63%
CC(C)OC(=O)c1sc2nc3c(cc2c1N)C(=O)CCC3	11.6% (active)
Cc1nnc(SCC(=O)N2c3ccccc3C(C)(c3ccc(Cl)cc3)CC2(C)C)s1 (stereo not drawn)	11.3% (active)

Structure (SMILES)	reporter increase
Cc1ccc(-c2nc(SCC(=O)Nc3ccccc3OC(F)F)c3c(C)c(C(=O)O)sc3n2)cc1	-1.68%
Brc1ccc(-c2noc(-c3ccccc3)n2)o1	0.13%
Cc1c(Br)c([N+](=O)[O-])nn1CC(=O)N1CCN(Cc2ccccc2)CC1	9.26% (active)
Cc1nc(/N=C(\N)NC(=O)NC2CCCCC2)nc2ccccc12	-1.12%
Cc1cc(C)c2nc(NC(=O)C3CCCO3)sc2c1 (stereo not drawn)	9.43% (active)
Oc1ccc(-c2nnc(Nc3ccccc3)c3ccccc23)cc1	-2.97%
COc1cc2nc(Cl)nc(NCCO)c2cc1OC	-0.52%
Nc1nnc(SCn2nnc3ccccc3c2=O)s1	-0.04%
Cc1cccc(N(C(=O)Cc2cccs2)C(C(=O)NC2CCCC2)c2ccsc2)c1 (stereo not drawn)	-1.49%
Cc1ccc(NC(=S)N2CCCC(c3ccccc3)=N2)cc1	-4.54%
CCC(C)(C)NC(=O)C(c1ccccn1)N(C(=O)c1csnn1)c1ccccc1 (stereo not drawn)	1.04%
O=C(c1cc(COc2c(F)cccc2F)on1)N1CCSCC1	-0.41%
O=C(c1c(Cl)cccc1Cl)N1CCN(c2cccc3[nH]ccc23)CC1	0.73%
COc1ccc(C(=O)N/N=C(\C)CC(=O)Nc2ccc(Cl)cn2)cc1	0.12%
CC(=O)Nc1ccc(/C=C/C(=O)c2ccccc2)cc1	1.71%
Cc1ccc(-c2c[n+](=O)c3c(n2[O-])CCC3)cc1	-1.07%
CCOC(=O)C1=C(c2ccccc2)NC(=S)NC1c1ccc(Cl)cc1 (stereo not drawn)	3.7%
Cc1cc(O)c(NC(=O)c2ccc(C)c([N+](=O)[O-])c2)cc1C	2.32%
Cc1ccccc1NC(=O)Nc1ccccc1N1CCCCC1	2.91%
Cc1nnc(SCc2cc(=O)[nH]c(N3CCN(Cc4ccccc4)CC3)n2)s1	0.09%
Cc1ccc(S/C(=N\S(=O)(=O)c2ccc(Cl)cc2)c2ccccc2)cc1	0.58%
CC(C)c1ccc(C(=O)NCCCc2ccccc2)cc1	-2.16%
CC(=O)Nc1cccc([N+](=O)[O-])c1	1.71%
N/C(=N\OC(=O)c1cc(-c2ccccc2)nc2ccccc12)c1ccncc1	2.66%
